Only some compounds are listed: those with a hit (about 7.4% of all), similar ones and a draw of the others.
PD-1 reversal: activators reversing PD-1 mediated T-cell inhibition; primary human CD4 T cells, PD-L1 beads, CellTiter-Glo 96 h; activation, % (concentration not given with the values); 29,000 tested, under 10 active; call rule not given here
MITF inh: inhibitors of MITF | AID 2240 | inhibition, % (concentration not given with the values) | 37,000 tested, 0.28% active | TRPM1 promoter luciferase, luminescence, 24 h; in the data active = inhibition above about 85%;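 also: human melanocyte line stably carrying TRPM1 promoter luciferase reporter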
NOMO-1 viab: STK33 inhibitor candidate reducing NOMO-1 cell viability; 37,000 tested, 7.5% active; NOMO-1 AML viability, CellTiter-Glo luminescence, 72 h; inhibition, % (concentration not given with the values); AID 2330; in the data active = inhibition above about 80%
YB-1 expression: YB-1 expression inhibition | delta delta Cp (YB-1 minus CDIP) (test concentration not listed) | U2OS, qRT-PCR YB-1 vs CDIP delta delta Cp, 16 h; hits give high values; zero = DMSO, each unit about twofold | AID 434959 | 30,000 tested, 0.37% active;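 active = delta delta Cp rounded down to an integer at or above 3, about 3 SD of DMSO wells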;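 also: higher means less YB-1 transcript or more CDIP transcript relative to DMSO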
Shh pathway inh: blocks Sonic Hedgehog signaling; Shh-LIGHT2 Gli-luciferase reporter, 30 h; inhibition, % (test concentration not listed); 22,000 tested, 2.1% active; AID 2313;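 active = mean inhibition across valid replicates above about 65%, limit read from the data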;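 also: pathway switched on by Shh-conditioned medium diluted 1 in 25 in low serum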
Hits are given with their value; n = inactive; u = inconclusive; x = not tested or not shown.

SMILES	PD-1 reversal	MITF inh	NOMO-1 viab	YB-1 expression	Shh pathway inh
C=C1CC/C=C(/COC(C)=O)C(=O)C[C@@H]2[C@@H]1CC2(C)C	x	x	x	n	n
C[C@H](CO)N1C[C@H](C)[C@H](CN(C)C(=O)Nc2ccccc2)Oc2ccc(NC(=O)Nc3ccc(C(F)(F)F)cc3)cc2CC1=O	x	n	92	n	n
CN1CCN2c3ncccc3Cc3ccccc3C2C1 (centres undefined)	n	n	n	n	n
COc1cccc(NC(=O)CSc2nnc(-c3cccc(OC)c3)n2-c2ccc(Cl)cc2)c1	n	n	n	x	x
C[C@@H]1CN([C@@H](C)CO)C(=O)c2cc(NC(=O)Nc3ccc4c(c3)OCO4)ccc2O[C@@H]1CN(C)Cc1ccc(Cl)c(Cl)c1	n	n	95	n	x
C[C@@H]1CN([C@@H](C)CO)C(=O)c2cccc(NC(=O)CCCCCC(=O)Nc3ccccc3N)c2O[C@@H]1CN(C)S(=O)(=O)c1ccc(F)cc1	n	n	92.5	n	x
C[C@H](CO)N1C[C@H](C)[C@H](CN(C)Cc2ccc(Cl)c(Cl)c2)Oc2c(NS(=O)(=O)c3ccc(F)cc3)cccc2C1=O	n	n	91.3	n	85.5
C=C(COC(C)=O)[C@@H]1Cc2cc(C(C)=O)ccc2O1	n	n	n	n	n
C[C@@H]1CN([C@H](C)CO)C(=O)Cc2cc(NS(=O)(=O)c3ccc(Cl)cc3)ccc2O[C@@H]1CN(C)CC1CCCCC1	n	n	114	n	n
COc1ccc(NC(=O)Nc2cccc3c2O[C@H](CN(C)Cc2ccc(C(F)(F)F)cc2)[C@H](C)CN([C@H](C)CO)C3=O)cc1	n	n	n	n	n
S=c1[nH]c(=S)c2cnc(N3CCOCC3)nc2[nH]1	n	n	n	n	n
COC(=O)c1ccc(C)c(NC(=O)CN(c2ccc(F)cc2)S(C)(=O)=O)c1	n	n	98	x	x
CCC1(CC)COC2(OC1)C(=O)Nc1ccc(F)cc12	n	n	n	n	n
C[C@@H]1CN([C@@H](C)CO)C(=O)Cc2cc(NC(=O)C3CC3)ccc2O[C@@H]1CN(C)C	x	n	n	n	n
CS(=O)(=O)N(CC(=O)Nc1ccc(Oc2ccccc2)cc1)c1cc(Cl)c(Cl)cc1Cl	n	n	118	x	x
C[C@@H]1CN([C@H](C)CO)C(=O)Cc2cc(NC(=O)Cc3cn(C)c4ccccc34)ccc2O[C@@H]1CN(C)Cc1ccccc1	n	n	107.3	n	n
C[C@@H]1CN([C@H](C)CO)C(=O)c2cccc(NC(=O)c3cnccn3)c2O[C@@H]1CN(C)Cc1ccc(-c2ccccc2)cc1	x	n	n	n	n
C[C@@H]1CN([C@H](C)CO)C(=O)c2cccc(NC(=O)Nc3ccccc3)c2O[C@@H]1CN(C)Cc1ccc(C(F)(F)F)cc1	n	n	n	n	n
C[C@@H]1CN([C@@H](C)CO)C(=O)Cc2cc(NC(=O)CCCCCC(=O)Nc3ccccc3N)ccc2O[C@@H]1CN(C)S(=O)(=O)c1cccs1	n	n	n	n	x
C[C@@H]1CN([C@@H](C)CO)C(=O)c2cccc(NC(=O)Nc3ccc4c(c3)OCO4)c2O[C@@H]1CN(C)Cc1ccc(C(=O)Nc2ccccc2N)cc1	n	n	141.6	n	x
COc1cc(OC)c(C(=O)NCc2ccccn2)cc1OC	n	n	n	x	x
COC(=O)c1ccc(C)c(NC(=O)CN(c2cc(Cl)c(Cl)cc2Cl)S(C)(=O)=O)c1	x	n	96	x	x
Cc1noc(C)c1NC(=O)Nc1ccc2c(c1)CC(=O)N([C@H](C)CO)C[C@H](C)[C@H](CN(C)C(=O)Nc1cccc3ccccc13)O2	x	n	n	n	x
CC1=CC2OC3[C@H](O)C[C@](C)([C@@]2(CO)CC1=O)[C@]31CO1 (some centres undefined)	n	n	118.5	n	95.0
COc1cc2c(c(OC)c1OC)C[C@H]1COC(=O)[C@@H]1Cc1c-2cc(OC)c(OC)c1OC	x	x	x	n	67.2
SMILES	PD-1 reversal	MITF inh	NOMO-1 viab	YB-1 expression	Shh pathway inh
COc1ccc(OC)c(NC(=O)c2c(NC(=O)c3ccco3)sc3c2CCC3)c1	n	n	n	x	x
COc1ccccc1OCC(=O)Nc1ccc(-c2nc3ccc(C)cc3[nH]2)cc1	n	n	110.3	x	x
N#Cc1c(N)nc(Sc2ccc(Cl)cc2)c(C#N)c1-c1ccccc1	n	n	102	n	n
COc1ccc(S(=O)(=O)Nc2ccc3c(c2)C(=O)N([C@@H](C)CO)C[C@H](C)[C@@H](CN(C)Cc2ccc(Oc4ccccc4)cc2)O3)cc1	n	n	n	n	n
C[C@H](CO)N1C[C@H](C)[C@H](CN(C)C(=O)Nc2ccc3c(c2)OCO3)Oc2ccc(NS(=O)(=O)c3ccc(F)cc3)cc2C1=O	n	n	n	n	x
C[C@H](CO)N1C[C@H](C)[C@@H](CN(C)Cc2ccc(Oc3ccccc3)cc2)Oc2c(NC(=O)Nc3ccc(C(F)(F)F)cc3)cccc2C1=O	x	n	97	n	n
Cc1noc(C)c1S(=O)(=O)Nc1ccc2c(c1)C(=O)N([C@H](C)CO)C[C@@H](C)[C@@H](CN(C)Cc1ccc(Oc3ccccc3)cc1)O2	n	n	105	n	n
C[C@@H]1CN([C@@H](C)CO)C(=O)c2cc(NC(=O)NC3CCCCC3)ccc2O[C@H]1CN(C)Cc1ccc(-c2ccccc2)cc1	n	n	100	n	n
C[C@@H]1CN([C@@H](C)CO)C(=O)c2cc(NC(=O)Cc3ccccc3)ccc2O[C@H]1CN(C)Cc1ccc(C(F)(F)F)cc1	n	n	n	n	u
CCN1C(=O)C(O)(CC(=O)c2ccco2)c2cc(Br)ccc21 (centres undefined)	n	n	122	x	x
Nc1cc(C(F)(F)F)ccc1Oc1ccc(C2CCCCC2)cc1	n	n	113.4	n	n
COc1ccc(C2Oc3c(OC)cc(CCCO)cc3C2CO)cc1OC1OC(CO)C(O)C(O)C1O (centres undefined)	n	n	n	n	n
C[C@@H]1CN([C@@H](C)CO)C(=O)c2cc(NC(=O)Cc3ccccc3)ccc2O[C@@H]1CN(C)Cc1ccc(C(=O)Nc2ccccc2N)cc1	n	n	109.0	n	x
O=C(CSc1n[nH]c(-c2cccc([N+](=O)[O-])c2)n1)Nc1cccc(C(F)(F)F)c1	n	n	n	x	x
